# From ChEMBL document CHEMBL2218924, “A broad activity screen in support of a chemogenomic map for kinase signalling research and drug discovery” (Biochem J, 2013)
# Key:
# [1] = biological target: T1, Ephrin type-B receptor 1 (Homo sapiens) (UniProt P54762); conditions: at 10 µM
# T1 sequence (whole entry): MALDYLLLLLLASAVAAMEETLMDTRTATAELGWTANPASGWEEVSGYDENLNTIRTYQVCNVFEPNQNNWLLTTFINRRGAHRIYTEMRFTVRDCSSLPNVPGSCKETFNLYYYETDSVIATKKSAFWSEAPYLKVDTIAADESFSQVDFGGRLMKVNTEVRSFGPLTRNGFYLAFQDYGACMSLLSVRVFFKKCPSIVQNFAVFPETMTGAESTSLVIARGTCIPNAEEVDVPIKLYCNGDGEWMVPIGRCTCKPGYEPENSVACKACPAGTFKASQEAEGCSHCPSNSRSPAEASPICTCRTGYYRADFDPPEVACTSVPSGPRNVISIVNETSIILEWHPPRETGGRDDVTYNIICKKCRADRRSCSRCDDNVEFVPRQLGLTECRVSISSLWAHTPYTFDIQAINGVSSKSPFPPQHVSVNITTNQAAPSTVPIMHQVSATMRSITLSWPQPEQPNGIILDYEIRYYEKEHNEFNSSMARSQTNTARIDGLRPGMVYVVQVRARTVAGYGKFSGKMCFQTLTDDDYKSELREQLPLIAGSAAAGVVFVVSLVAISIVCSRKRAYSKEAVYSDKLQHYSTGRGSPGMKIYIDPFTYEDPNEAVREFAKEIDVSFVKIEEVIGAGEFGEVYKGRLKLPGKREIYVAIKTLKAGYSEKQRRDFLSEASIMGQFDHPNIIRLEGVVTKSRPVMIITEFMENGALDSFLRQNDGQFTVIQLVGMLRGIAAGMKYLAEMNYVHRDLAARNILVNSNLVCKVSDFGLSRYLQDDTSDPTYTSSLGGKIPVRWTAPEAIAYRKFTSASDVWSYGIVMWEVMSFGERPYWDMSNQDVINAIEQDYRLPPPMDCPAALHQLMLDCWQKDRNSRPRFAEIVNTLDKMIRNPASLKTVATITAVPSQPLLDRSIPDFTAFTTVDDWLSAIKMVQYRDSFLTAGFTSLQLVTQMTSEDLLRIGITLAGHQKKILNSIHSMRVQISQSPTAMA
# [2] = biological target: T2, Ephrin type-B receptor 2 (Homo sapiens) (UniProt P29323); conditions: at 1 µM
# T2 sequence (whole entry): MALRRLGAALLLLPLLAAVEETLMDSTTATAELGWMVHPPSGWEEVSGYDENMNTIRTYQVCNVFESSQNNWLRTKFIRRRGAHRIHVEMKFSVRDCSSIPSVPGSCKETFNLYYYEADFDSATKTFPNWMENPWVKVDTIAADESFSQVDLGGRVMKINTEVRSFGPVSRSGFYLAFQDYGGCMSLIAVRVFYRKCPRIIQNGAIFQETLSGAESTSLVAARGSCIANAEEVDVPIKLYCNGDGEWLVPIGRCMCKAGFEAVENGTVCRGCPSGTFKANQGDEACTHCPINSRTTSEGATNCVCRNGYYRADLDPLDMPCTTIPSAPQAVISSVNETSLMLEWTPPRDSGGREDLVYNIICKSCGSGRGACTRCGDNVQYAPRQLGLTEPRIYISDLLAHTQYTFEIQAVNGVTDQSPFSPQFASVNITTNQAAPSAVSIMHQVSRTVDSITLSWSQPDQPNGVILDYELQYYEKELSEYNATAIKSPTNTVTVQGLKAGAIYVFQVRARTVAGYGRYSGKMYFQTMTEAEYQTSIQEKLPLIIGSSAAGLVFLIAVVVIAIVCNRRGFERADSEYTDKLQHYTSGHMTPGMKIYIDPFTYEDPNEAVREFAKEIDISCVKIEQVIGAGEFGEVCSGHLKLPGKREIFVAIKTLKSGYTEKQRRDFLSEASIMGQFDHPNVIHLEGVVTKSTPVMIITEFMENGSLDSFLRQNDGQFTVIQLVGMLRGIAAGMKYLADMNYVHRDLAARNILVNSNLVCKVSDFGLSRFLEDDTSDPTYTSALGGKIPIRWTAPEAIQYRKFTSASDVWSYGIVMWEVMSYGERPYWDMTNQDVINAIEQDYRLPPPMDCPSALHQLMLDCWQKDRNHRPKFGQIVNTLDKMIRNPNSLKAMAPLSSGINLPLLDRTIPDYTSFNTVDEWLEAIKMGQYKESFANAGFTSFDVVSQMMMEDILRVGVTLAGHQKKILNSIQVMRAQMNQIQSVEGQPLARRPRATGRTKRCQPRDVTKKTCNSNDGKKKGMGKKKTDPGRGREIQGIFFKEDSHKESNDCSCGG
# [3] = biological target: T2, Ephrin type-B receptor 2 (Homo sapiens); conditions: at 10 µM
# [4] = biological target: T3, Ephrin type-B receptor 3 (Homo sapiens) (UniProt P54753); conditions: at 1 µM
# T3 sequence (whole entry): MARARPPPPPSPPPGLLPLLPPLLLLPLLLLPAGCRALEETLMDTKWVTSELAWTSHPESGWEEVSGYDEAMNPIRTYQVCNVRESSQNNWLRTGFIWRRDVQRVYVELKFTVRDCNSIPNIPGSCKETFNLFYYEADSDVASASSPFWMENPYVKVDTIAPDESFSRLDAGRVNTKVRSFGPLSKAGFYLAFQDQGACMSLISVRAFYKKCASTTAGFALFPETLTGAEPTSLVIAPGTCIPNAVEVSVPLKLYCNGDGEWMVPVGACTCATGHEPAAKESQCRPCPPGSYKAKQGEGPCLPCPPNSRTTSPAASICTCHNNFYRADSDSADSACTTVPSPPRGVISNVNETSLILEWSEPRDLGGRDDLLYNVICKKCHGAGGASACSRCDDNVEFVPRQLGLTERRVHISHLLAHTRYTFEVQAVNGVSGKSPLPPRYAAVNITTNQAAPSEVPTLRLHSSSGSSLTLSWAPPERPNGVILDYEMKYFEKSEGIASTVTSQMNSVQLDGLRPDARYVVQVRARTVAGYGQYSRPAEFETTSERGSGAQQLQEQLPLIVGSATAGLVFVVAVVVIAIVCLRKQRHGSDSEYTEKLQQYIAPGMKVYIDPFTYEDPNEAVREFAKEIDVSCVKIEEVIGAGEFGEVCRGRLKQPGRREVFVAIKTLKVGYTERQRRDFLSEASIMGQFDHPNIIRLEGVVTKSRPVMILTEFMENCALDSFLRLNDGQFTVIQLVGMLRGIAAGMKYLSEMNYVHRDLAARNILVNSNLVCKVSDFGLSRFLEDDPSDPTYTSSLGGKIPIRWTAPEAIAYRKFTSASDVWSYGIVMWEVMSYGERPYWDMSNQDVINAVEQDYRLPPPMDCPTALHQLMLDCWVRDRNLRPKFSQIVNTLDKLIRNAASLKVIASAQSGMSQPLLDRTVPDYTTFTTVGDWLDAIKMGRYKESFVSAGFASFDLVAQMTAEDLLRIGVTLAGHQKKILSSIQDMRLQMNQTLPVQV
# [5] = biological target: T3, Ephrin type-B receptor 3 (Homo sapiens); conditions: at 10 µM
# [6] = biological target: T4, Ephrin type-B receptor 4 (Homo sapiens) (UniProt P54760); conditions: at 1 µM
# T4 sequence (whole entry): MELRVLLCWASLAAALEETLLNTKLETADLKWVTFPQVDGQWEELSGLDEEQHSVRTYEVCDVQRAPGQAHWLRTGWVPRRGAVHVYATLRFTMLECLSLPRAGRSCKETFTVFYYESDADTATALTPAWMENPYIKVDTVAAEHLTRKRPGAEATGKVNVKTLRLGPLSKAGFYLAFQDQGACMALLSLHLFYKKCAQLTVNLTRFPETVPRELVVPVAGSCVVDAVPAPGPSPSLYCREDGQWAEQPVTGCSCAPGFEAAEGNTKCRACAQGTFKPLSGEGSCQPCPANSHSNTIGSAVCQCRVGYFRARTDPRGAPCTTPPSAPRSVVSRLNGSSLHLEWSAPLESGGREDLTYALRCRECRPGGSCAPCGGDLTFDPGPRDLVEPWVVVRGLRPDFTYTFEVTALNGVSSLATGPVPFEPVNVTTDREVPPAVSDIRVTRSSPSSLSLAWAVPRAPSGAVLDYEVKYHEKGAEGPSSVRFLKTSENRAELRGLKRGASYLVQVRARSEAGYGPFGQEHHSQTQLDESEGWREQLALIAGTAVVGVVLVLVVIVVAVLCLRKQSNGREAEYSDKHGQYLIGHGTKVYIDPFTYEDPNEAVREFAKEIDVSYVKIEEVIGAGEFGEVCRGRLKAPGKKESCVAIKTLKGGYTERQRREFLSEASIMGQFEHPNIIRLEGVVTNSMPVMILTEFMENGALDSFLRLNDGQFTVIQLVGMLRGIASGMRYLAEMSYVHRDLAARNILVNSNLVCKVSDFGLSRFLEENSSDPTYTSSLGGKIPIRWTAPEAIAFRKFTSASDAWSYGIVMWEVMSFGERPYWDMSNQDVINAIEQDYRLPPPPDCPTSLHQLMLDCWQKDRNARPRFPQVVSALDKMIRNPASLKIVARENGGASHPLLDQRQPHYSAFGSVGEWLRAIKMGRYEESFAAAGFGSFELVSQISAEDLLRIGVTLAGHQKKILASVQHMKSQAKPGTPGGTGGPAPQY
# [7] = biological target: T4, Ephrin type-B receptor 4 (Homo sapiens); conditions: at 10 µM
# [8] = biological target: Receptor tyrosine-protein kinase erbB-4 (Homo sapiens) (UniProt Q15303); conditions: at 1 µM
# Chain of Receptor tyrosine-protein kinase erbB-4 (Homo sapiens) (Q15303 whole entry): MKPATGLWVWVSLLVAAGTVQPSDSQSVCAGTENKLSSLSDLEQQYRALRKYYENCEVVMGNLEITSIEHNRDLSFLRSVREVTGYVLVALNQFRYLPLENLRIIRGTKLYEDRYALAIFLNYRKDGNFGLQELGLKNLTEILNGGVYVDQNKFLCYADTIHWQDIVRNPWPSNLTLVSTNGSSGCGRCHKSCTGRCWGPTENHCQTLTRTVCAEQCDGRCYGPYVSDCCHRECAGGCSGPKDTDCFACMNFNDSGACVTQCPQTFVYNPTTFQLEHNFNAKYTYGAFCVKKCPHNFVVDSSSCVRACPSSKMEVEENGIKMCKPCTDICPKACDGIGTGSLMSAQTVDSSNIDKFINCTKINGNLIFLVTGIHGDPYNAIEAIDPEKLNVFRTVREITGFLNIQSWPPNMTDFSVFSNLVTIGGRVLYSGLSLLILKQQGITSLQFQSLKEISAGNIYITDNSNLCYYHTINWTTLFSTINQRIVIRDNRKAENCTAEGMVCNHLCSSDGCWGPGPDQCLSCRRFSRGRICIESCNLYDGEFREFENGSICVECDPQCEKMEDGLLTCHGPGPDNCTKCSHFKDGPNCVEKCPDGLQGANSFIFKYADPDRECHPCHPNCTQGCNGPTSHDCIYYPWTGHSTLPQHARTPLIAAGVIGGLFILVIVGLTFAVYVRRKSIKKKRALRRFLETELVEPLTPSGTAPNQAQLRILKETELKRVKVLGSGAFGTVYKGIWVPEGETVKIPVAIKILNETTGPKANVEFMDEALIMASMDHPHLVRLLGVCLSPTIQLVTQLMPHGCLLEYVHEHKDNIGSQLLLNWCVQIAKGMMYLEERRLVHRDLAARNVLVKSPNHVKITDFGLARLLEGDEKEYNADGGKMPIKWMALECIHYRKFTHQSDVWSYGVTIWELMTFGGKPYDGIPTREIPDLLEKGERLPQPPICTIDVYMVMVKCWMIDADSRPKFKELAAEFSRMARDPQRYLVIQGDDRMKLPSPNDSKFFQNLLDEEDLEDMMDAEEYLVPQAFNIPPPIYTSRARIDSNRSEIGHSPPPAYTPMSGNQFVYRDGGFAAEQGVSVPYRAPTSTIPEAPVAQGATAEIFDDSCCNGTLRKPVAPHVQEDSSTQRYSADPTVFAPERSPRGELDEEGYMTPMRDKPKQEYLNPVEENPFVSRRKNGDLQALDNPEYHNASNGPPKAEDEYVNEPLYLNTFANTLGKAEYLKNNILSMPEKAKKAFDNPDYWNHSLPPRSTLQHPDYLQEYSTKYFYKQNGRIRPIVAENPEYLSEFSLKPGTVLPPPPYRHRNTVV
# [9] = biological target: Receptor tyrosine-protein kinase erbB-4 (Homo sapiens) (UniProt Q15303); conditions: at 10 µM
# [10] = biological target: Focal adhesion kinase 1 (Homo sapiens) (UniProt Q05397); conditions: at 1 µM
# Chain of Focal adhesion kinase 1 (Homo sapiens) (Q05397 2-1052 limits assumed): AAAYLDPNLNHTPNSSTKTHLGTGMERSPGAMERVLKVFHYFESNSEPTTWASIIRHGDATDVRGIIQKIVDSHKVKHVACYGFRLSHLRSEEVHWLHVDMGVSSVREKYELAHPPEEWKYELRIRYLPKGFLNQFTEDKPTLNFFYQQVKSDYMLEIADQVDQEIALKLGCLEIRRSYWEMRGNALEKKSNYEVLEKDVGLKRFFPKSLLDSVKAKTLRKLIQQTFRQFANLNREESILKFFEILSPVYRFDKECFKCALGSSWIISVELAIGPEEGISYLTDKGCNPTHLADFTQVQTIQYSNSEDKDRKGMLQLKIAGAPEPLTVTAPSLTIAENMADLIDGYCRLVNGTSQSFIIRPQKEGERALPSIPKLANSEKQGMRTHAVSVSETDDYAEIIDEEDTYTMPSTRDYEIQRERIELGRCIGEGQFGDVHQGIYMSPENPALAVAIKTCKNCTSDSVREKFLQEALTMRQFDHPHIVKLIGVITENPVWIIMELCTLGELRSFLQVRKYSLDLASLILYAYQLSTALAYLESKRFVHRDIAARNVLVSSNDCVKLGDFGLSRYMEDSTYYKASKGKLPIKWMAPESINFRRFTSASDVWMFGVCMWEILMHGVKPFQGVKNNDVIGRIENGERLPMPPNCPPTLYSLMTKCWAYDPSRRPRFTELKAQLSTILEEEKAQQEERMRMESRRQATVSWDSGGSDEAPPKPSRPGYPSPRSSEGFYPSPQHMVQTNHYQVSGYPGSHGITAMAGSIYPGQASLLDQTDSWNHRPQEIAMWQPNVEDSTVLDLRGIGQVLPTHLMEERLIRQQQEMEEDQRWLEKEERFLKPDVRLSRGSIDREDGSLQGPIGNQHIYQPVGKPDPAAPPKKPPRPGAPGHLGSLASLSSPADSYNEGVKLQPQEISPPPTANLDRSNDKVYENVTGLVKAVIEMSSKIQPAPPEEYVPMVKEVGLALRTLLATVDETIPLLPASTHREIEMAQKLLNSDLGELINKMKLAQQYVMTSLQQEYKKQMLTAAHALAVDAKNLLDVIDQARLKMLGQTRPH
smiles,measurement,setting,value
O=C(O)c1ccc2c3c1cccc3c(=O)n1c3ccccc3nc21,residual activity,[1],98%
same,residual activity,[2],105%
same,residual activity,[3],108%
same,residual activity,[4],98% (inactive)
same,residual activity,[5],110%
same,residual activity,[6],102%
same,residual activity,[7],100%
same,residual activity,[8],105%
same,residual activity,[9],95%
same,residual activity,[10],112%
